# According to the supplement of paper PMC10849652:
# Of roughly 8,800 targets only a part is listed; those with a hit were picked by preference. About 0.5% of all pairs of compound and target were hits. Values without a mark were called inactive.
# Tests used:
# Experiment in all cases: log2 fold change, soluble protein after heating vs DMSO (PISA); higher = thermal stabilisation; K562 lysate, 10 uM; active = over 0.2 and 3.5 SD of the protein, either way, in both replicates (recomputed)
# [1] = compound: NCC(=O)Nc1ccc(-n2nc(C(F)(F)F)cc2-c2ccc3c(ccc4ccccc43)c2)cc1
# Summary of the method: (§1)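 Soluble protein was defined as the supernatant remaining after 21,000xg for 90 min, following pooling of heated aliquots and adjustment to 0.5% NP-40 at 4°C. Before that, crude K562 extract at 1 mg/mL protein in PBS pH 7.4 with 1 mM MgCl2 was treated with 10 μM compound for 30 min and heated for 3 min across 48°C-58°C. Quantification used TMTpro 16plex LC-MS/MS with channel sums equalised, and values are log-two fold changes in thermal stability relative to solvent controls from duplicates.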
# vorinostat = compound: O=C(CCCCCCC(=O)Nc1ccccc1)NO [vorinostat]
# Summary of the method: as §1
# silmitasertib = compound: O=C(O)c1ccc2c(c1)nc(Nc1cccc(Cl)c1)c1ccncc12 [silmitasertib]
# Summary of the method: as §1
# [2] = compound: O=C1NC(=O)C(c2cnc3ccccn23)=C1c1cn2c3c(cc(F)cc13)CN(C(=O)N1CCCCC1)CC2
# Summary of the method: as §1
# entospletinib = compound: c1cn2cc(-c3ccc4cn[nH]c4c3)nc(Nc3ccc(N4CCOCC4)cc3)c2n1 [entospletinib]
# Summary of the method: as §1
# UniProt Q13555, sequence (Q13555 whole entry, looked up): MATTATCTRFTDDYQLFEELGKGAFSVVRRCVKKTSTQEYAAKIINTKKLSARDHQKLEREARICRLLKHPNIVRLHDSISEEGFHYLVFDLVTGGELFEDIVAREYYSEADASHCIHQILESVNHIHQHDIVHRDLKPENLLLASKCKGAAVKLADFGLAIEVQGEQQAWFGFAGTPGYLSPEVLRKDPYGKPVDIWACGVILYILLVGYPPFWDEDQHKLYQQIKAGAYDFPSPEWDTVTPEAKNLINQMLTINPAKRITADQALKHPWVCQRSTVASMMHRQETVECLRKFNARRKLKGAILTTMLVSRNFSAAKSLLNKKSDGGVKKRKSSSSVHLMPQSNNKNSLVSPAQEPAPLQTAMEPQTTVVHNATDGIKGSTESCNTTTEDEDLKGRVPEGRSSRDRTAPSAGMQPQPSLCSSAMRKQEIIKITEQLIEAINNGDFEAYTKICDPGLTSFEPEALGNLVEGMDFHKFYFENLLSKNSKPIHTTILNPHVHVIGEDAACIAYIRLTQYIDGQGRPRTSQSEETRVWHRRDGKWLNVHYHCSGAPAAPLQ
# UniProt O60508, sequence (O60508 whole entry, looked up): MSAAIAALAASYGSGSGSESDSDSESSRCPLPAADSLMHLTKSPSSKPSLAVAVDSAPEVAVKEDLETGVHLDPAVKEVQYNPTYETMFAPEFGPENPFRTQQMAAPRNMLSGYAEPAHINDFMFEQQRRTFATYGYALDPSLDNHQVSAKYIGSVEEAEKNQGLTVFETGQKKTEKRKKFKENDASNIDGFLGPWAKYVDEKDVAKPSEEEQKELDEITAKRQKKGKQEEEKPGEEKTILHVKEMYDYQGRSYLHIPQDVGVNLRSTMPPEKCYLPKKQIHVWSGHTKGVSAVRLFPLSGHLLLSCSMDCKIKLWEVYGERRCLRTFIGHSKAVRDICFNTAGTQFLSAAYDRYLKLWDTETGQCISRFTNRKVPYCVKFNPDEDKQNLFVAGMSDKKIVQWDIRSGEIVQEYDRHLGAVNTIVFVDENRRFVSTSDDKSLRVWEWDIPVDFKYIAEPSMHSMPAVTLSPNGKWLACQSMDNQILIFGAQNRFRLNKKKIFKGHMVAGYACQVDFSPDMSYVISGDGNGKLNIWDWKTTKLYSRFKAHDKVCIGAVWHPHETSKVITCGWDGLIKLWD
# UniProt Q9Y2V0, sequence (Q9Y2V0 whole entry, looked up): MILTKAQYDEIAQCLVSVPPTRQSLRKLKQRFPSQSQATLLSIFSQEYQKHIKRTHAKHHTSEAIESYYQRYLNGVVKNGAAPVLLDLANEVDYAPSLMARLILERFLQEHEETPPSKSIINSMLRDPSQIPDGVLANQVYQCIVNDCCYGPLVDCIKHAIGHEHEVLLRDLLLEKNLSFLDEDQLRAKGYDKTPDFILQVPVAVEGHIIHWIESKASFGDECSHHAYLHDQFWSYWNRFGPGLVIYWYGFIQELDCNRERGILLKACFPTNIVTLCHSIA
# UniProt Q8TCD1, sequence (Q8TCD1 whole entry, looked up): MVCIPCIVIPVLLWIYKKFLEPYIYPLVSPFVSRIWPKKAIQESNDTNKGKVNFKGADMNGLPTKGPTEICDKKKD
# UniProt Q9BSU1, sequence (Q9BSU1 whole entry, looked up): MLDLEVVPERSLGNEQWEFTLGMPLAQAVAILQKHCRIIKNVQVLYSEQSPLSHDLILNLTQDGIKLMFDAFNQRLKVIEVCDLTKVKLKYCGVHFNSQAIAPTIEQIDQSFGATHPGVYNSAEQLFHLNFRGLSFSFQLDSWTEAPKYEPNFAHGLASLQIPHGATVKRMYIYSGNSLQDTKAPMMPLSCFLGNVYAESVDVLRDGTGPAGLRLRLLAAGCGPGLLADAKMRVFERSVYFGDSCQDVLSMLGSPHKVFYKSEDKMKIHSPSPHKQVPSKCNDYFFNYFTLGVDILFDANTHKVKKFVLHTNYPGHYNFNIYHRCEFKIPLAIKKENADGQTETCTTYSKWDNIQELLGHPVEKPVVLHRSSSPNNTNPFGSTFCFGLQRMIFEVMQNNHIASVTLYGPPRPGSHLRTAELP
# UniProt Q86WA6, sequence (Q86WA6 whole entry, looked up): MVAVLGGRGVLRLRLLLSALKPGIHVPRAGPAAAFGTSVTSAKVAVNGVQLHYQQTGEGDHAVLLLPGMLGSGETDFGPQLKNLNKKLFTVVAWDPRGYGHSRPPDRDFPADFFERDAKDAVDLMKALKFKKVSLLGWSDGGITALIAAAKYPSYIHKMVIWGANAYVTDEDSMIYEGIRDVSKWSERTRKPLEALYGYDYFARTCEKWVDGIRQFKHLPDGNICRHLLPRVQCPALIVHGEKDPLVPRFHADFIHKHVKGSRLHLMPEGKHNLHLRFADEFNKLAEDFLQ
# UniProt Q14692, sequence (Q14692 whole entry, looked up): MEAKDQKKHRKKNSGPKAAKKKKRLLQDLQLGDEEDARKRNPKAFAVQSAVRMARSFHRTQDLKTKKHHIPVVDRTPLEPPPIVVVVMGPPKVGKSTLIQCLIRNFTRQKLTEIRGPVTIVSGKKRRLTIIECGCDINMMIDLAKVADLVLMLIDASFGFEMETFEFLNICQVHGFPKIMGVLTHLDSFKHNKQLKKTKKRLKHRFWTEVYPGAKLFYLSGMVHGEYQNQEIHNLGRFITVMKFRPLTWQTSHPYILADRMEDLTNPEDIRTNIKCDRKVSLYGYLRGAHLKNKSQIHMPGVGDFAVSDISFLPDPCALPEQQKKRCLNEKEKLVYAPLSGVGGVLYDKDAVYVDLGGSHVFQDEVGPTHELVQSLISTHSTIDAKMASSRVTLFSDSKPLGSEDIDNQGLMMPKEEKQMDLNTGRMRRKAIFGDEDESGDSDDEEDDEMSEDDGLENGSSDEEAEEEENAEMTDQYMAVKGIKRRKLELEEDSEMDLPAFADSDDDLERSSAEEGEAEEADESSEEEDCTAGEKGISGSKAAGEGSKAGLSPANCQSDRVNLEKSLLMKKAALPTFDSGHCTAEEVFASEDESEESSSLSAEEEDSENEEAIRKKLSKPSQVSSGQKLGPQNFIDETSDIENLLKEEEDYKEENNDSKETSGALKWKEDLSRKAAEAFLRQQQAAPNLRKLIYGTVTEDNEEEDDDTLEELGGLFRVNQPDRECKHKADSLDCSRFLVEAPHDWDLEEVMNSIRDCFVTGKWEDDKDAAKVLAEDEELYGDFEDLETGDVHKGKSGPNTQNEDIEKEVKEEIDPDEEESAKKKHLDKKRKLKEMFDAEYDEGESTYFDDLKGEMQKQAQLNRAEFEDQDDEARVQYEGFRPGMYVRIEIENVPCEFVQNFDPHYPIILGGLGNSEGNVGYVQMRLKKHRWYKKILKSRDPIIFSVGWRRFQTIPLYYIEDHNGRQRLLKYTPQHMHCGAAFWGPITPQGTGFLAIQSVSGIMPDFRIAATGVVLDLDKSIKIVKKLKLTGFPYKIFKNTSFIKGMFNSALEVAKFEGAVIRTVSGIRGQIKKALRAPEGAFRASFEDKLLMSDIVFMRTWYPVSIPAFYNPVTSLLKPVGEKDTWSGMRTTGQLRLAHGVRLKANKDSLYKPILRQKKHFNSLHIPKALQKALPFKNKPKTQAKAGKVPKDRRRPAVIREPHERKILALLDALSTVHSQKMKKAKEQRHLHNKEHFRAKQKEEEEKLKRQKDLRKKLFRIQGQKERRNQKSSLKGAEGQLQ
# UniProt Q9NXV6, sequence (Q9NXV6 whole entry, looked up): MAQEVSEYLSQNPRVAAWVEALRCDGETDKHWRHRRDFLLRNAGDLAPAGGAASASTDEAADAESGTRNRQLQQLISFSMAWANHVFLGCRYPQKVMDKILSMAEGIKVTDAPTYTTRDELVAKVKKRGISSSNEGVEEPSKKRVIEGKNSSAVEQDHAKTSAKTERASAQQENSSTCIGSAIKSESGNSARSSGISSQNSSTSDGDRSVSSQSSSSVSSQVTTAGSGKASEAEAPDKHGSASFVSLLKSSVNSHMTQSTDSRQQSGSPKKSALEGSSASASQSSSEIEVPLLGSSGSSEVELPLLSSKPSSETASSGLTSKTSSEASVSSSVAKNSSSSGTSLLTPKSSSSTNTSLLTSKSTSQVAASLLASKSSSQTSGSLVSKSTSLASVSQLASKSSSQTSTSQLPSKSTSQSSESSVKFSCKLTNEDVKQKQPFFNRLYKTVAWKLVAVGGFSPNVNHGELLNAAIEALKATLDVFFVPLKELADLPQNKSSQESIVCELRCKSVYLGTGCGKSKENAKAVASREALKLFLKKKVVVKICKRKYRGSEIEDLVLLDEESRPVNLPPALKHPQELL
# UniProt Q8ND76, sequence (Q8ND76 whole entry, looked up): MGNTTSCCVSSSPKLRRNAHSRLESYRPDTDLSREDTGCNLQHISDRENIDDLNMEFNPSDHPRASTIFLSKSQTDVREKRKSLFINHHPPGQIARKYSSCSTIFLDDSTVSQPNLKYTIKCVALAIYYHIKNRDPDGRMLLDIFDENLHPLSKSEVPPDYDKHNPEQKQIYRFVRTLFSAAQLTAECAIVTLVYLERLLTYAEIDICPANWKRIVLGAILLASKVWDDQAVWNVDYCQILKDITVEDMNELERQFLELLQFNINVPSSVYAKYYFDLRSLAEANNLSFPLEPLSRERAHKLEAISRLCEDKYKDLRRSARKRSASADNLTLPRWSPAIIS
# UniProt P15313, sequence (P15313 whole entry, looked up): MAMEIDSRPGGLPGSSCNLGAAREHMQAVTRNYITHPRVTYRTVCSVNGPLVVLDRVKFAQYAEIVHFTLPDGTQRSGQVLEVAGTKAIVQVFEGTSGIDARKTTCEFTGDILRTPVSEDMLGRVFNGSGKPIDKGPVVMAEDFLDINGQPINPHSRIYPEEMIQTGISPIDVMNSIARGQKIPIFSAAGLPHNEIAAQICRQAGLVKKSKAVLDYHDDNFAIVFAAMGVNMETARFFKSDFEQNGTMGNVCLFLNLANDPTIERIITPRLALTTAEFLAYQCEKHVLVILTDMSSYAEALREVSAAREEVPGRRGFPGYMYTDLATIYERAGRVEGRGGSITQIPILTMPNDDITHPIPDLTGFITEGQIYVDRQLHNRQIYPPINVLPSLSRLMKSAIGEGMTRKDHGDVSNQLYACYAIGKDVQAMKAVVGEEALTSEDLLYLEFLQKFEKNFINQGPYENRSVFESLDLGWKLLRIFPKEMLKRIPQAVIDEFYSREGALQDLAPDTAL
Target,log2 fold change [1],log2 fold change (vorinostat),log2 fold change (silmitasertib),log2 fold change [2],log2 fold change (entospletinib)
C15orf41 (UniProt Q9Y2V0),-0.124,-0.362 (active),-0.011,-0.012,0.04
C16orf70 (UniProt Q9BSU1),-0.013,-0.382 (active),0.019,-0.015,-0.104
BUB1B isoform 3 (UniProt O60566),0.004,-0.376 (active),0.015,0.006,0.013
CAMK1 (UniProt Q14012),-0.13,0.027,-0.059,0.062,0.115
CCNY (UniProt Q8ND76),0.076,-0.822 (active),-0.018,-0.002,-0.074
CDK5RAP3 isoform 4 (UniProt Q96JB5),0.046,0.026,0.068,0,0.012
CANX isoform 2 (UniProt P27824),0.018,0.131,-0.004,-0.015,-0.004
CBX1 (UniProt P83916),0.029,0.092,-0.046,-0.01,-0.018
ATP6V1B1 (UniProt P15313),-0.005,0.083,-0.013,-0.006,0.014
CAMLG (UniProt P49069),-0.009,-0.15,-0.027,0.006,0.001
CHD1L (UniProt Q86WJ1),0.01,-0.277 (active),0.015,0.164,0.046
AURKA (UniProt O14965),-0.008,-0.236,0.135,0.1,0.167
ATRIP (UniProt Q8WXE1),-0.088,-0.28,0.229,0.039,-0.009
CDC40 (UniProt O60508),0.029,0.08,0.015,0.005,0.014
CDKN2AIP (UniProt Q9NXV6),-0.005,0.072,-0.037,-0.022,0.013
BPHL (UniProt Q86WA6),-0.093,0.143,0.049,-0.006,0.028
C5orf51 (UniProt A6NDU8),0.042,-0.501 (active),0.036,-0.003,0.015
CDK16 isoform 2 (UniProt Q00536),0.006,0.055,0.446 (active),0.603 (active),-0.05
C1orf112 (UniProt Q9NSG2),-0.075,-0.095,-0.084,0.003,-0.037
BMS1 (UniProt Q14692),0.024,-0.037,0.04,0.033,0.045
CAMK2G isoform 8 (UniProt Q13555),-0.044,-0.208,0.087,0.084,0.004
BAHCC1 (UniProt Q9P281),0.009,-0.082,-0.086,-0.158,-0.069
C18orf32 (UniProt Q8TCD1),0.004,-0.486 (active),-0.021,0.017,-0.071
CDC25C (UniProt P30307),-0.019,-0.271 (active),0.009,0.026,-0.01
